Laboratory results published in PubChem BioAssay (Tox21).
Records with an inconclusive call do not appear. A call without a number means that no potency is given here. A number with no mark means an inactive call. Active and inactive are the calls of the source. The call rests on the fitted dose curve; in most records, active means well fitted activation curve with a large enough effect in the repeat runs; inconclusive means weak or mixed curves; inactive means flat fitted curve, though single readings scatter.

Assay: A CellTox Green Cytotoxicity Assay to monitor cytotoxicity in HEK293 cells - 8 hour (AID 1224884); further: nearly all actives have a fitted effect of over 35% in size
Details: CellTox Green fluorescence; series mostly up to 76.8 µM
From the text: National Center for Advancing Translational Sciences [NCATS]
NIH Chemical Genomics Center [NCGC]
U.S. Environmental Protection Agency [EPA]
National Institutes of Environmental Health Sciences [NIEHS]
National Toxicology Program [NTP]
Cell-based models are critical for drug discovery. Determining the natural cytotoxic effects resulting from test compounds is an essential research activity. A CellTox Green Cytotoxicity Assay to monitor cytotoxicity in real time of continues cell culture during 40 hours of the compound treatment was used to screen Tox21 10K library compounds in Hek293 cells. CellTox Green Cytotoxicity Assay is a nonlytic, homogeneous, biofluorescent method to measure cytotoxicity in cell culture after experimental manipulation. The assay system uses a proprietary asymmetric cyanine dye that is excluded from viable cells but preferentially stains the dead cell's DNA. […] Viable cells produce no appreciable increases in fluorescence. Therefore, the fluorescence signal produced by the binding interaction with dead cell DNA is proportional to cytotoxicity.
The mixture of Hek293 cell suspension and reagents were dispensed at 600cells/6 ul/well in 1536-well tissue culture treated black solid bottom plates using a Multidrop dispenser. After the assay plates were incubated at a 37 C/5% CO2 incubator for 5 hours, 23 nL of compounds dissolved in DMSO, positive and negative controls was transferred to the assay plate by a pintool work station. The plates were incubated at 37 C for 40 hours. The fluorescence intensity were measured at 0h, 8h, 16h, 24h, 32h and 40h time points using ViewLux plate reader during compound treatment.

Compound | Potency | cytotoxicity increase
CCCC[P+](CC)(CCCC)CCCC (tested in a mixture with another compound) | inactive | 
COP(=O)(OC)OC(Br)C(Cl)(Cl)Br (stereo not given) | inactive | 
O=C(Cl)OCCOCCOC(=O)Cl | inactive | 
O=C(N[C@H]1CN2CCC1CC2)c1ccc2c(c1)OCCO2 | inactive | 
CCc1ccccc1N | inactive | 
Clc1ccccc1 | inactive | 
CCOP(=S)(OCC)Oc1ccc(S(C)=O)cc1 (stereo not given) | inactive | 
CCC1(CCC(C)C)C(=O)NC(=O)NC1=O | inactive | 
Cc1ccccc1 | inactive | 
CC(C)c1ccc(NC(=O)N(C)C)cc1 | inactive | 
OCCCl | inactive | 
CCCC[N+](CCCC)(CCCC)CCCC | inactive | 
C=CC(C)(CCC=C(C)C)OC(=O)c1ccccc1N (stereo not given) | inactive | 
CC1(C)[C@H](C(=O)O[C@H](C#N)c2cccc(Oc3ccccc3)c2)[C@@H]1C=C(Br)Br | inactive | 
COc1cc(CC(C)N)c(OC)cc1Br (stereo not given) | inactive | 
CC(C)(C)OOC(C)(C)CCC(C)(C)OOC(C)(C)C | inactive | 
CCCBr | inactive | 
O=C(O)c1cc(Cl)ccc1Cl | inactive | 
COC1CC(=C(c2cccs2)c2cccs2)C[N+](C)(C)C1 (stereo not given) | inactive | 
O=C(O)C(F)(F)C(F)(F)C(F)(F)C(F)(F)C(F)(F)C(F)(F)C(F)(F)C(F)(F)F | inactive | 

Compound | Potency | cytotoxicity increase
CC(C)OC(=O)Cc1ccccc1 | inactive | 
O=S(=O)(c1ccccc1)c1ccccc1 | inactive | 
Oc1cccc(Cl)c1 | inactive | 
O=C(CCl)CCl | inactive | 
CCCN(CCOc1c(Cl)cc(Cl)cc1Cl)C(=O)n1ccnc1 | inactive | 
CC(C)CCCCCCCOC(=O)c1ccccc1C(=O)OCCCCCCCC(C)C | inactive | 
Nc1c(Br)cc(Br)c2c1C(=O)c1ccccc1C2=O |  | -10.2% [at 15.8 µM]
CCC1(C2=NCCN2)Cc2ccccc2O1 (stereo not given) | inactive | 
O=P(OCC(Br)CBr)(OCC(Br)CBr)OCC(Br)CBr (stereo not given) | inactive | 
CCCN(CCC)c1c([N+](=O)[O-])cc(C(C)C)cc1[N+](=O)[O-] | inactive | 
CCCC1CCCCN1 (stereo not given) | inactive | 
O=C1c2ccccc2C(=O)N1SC(Cl)(Cl)Cl | inactive | 
CN[C@@H](C)[C@H](O)c1ccccc1 | inactive | 
O=C=NC1CCCCC1 | inactive | 
CCOc1cccc(C2(N3CCN(c4ccccc4)CC3)CCC(C)CC2)c1 (stereo not given) | inactive | 
C#CC(O)(C=CCl)CC (stereo not given) | inactive | 
O=C(O)COc1cc(Cl)c(Cl)cc1Cl | inactive | 
CC(C)c1ccc(OP(=O)(Oc2ccc(C(C)C)cc2)Oc2ccc(C(C)C)cc2)cc1 | inactive | 
CCC1(CC)C(=O)NC(=O)NC1=O | inactive | 
CCCCC(CC)COC(=O)c1c(Br)c(Br)c(Br)c(Br)c1C(=O)OCC(CC)CCCC (stereo not given) | inactive | 
